According to PubChem BioAssay (NCATS):
Records with an inconclusive call do not appear. Entries that show only a call come without a potency. Calls of active or inactive are those of the source. Unless noted, calls follow the shape of the dose curve; as a rule, active = well fitted curve in the direction sought with a large enough effect; inconclusive = small, poorly fitted or top-dose-only effect, or another doubt; inactive = no such curve, though single readings can be large; an effect the other way counts as inactive or inconclusive.

Biological target: Mitogen-activated protein kinase 10 (Mus musculus) (UniProt Q61831)
Test: JNK3 AlphaScreen Assay (AID 530; active = well fitted curve in either direction with a large enough effect, not every such curve was filed as active;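 also: kinase came from lysate of stimulated human HepG2 cells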; also: potency is read from the fitted curve at half-maximal effect)
Conditions: JNK3 lysate, c-Jun phosphorylation; series mostly up to 57.1 µM
In short: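 Biotinylated GST-cJun(1-79) served as substrate for JNK3 in HepG2 lysates stimulated with IL-1beta and TNF-alpha. ATP was 10 uM final, pH 7.6. Ser73 phosphorylation was quantified by AlphaScreen (680 nm excitation).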
With O=C(O)C(Br)Br the Potency was “inactive”.
In the case of Oc1c(Cl)c(Cl)cc(Cl)c1Cl, the Potency is reported as “inactive”.
With CN(C)c1ccc(N(C)C)cc1 the Potency was “inactive”.
In the case of O=[N+]([O-])c1c(Cl)c(Cl)c(Cl)c(Cl)c1Cl, the Potency is reported as “inactive”.
In the case of C=CC(=O)OCCO, the Potency is reported as “inactive”.
For O=[N+]([O-])c1ccc(O)c([N+](=O)[O-])c1, the Potency was “inactive”.
With CC(C)[N+](=O)[O-] the Potency was “inactive”.
For CCCC[N+](=O)[O-], the Potency was “inactive”.
With Nc1cc(Cl)ccc1O the Potency was “inactive”.
With CCN(N=O)C(N)=O the Potency was “inactive”.
For N#CC(Cl)(Cl)Cl, the Potency was “inactive”.
With CCCCC(CC)COC(=O)c1ccc(C(=O)OCC(CC)CCCC)c(C(=O)OCC(CC)CCCC)c1 (configuration not stated) the Potency was “inactive”.
For O=C(O)C(Br)CBr (configuration not stated), the Potency was “inactive”.
In the case of Nc1c(Br)cc([N+](=O)[O-])cc1[N+](=O)[O-], the Potency is reported as “inactive”.
For N#CC(Br)Br, the Potency was “inactive”.
In the case of O=C(O)C(Cl)Br (configuration not stated), the Potency is reported as “inactive”.
For COP(=S)(OC)SCn1nnc2ccccc2c1=O, the Potency was “inactive”.
In the case of Nc1ccc([N+](=O)[O-])cc1N, the Potency is reported as “inactive”.
In the case of O=C(O)c1cccc(Cl)c1, the Potency is reported as “inactive”.
In the case of OCCCCO, the Potency is reported as “inactive”.
In the case of O=[N+]([O-])c1cc(Cl)c(Cl)c(Cl)c1, the Potency is reported as “inactive”.
In the case of CC(C)(COCC1CO1)COCC1CO1 (configuration not stated), the Potency is reported as “inactive”.
With Cc1ccc2c(c1N)C(=O)c1ccccc1C2=O the Potency was 3.98 µM (active).
For COc1ccccc1N, the Potency was “inactive”.
For CC(C)(C)OOC(=O)c1ccccc1, the Potency was “inactive”.
With COC(C)(C)C the Potency was “inactive”.
For C(CCOCC1CO1)COCC1CO1 (configuration not stated), the Potency was “inactive”.
With O=[N+]([O-])/C=C/c1ccccc1 the Potency was “inactive”.

Tested on: not listed separately
Test: Cell Viability - N2a (AID 540);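 also: cells exposed to compound for 40 h at 37 °C; nearly all actives have a fitted effect of over 45% in size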
Conditions: N2a mouse neuroblastoma cell viability; activity change, negative = cytotoxicity: at 92.2 µM (top of the series)
In short: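 N2a mouse neuroblastoma, 1500 cells/well, 5 hr settle; compound 40 hr, 37 °C; CellTiter-Glo 20 min RT; luminescence; Hill-fit AC50.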
With CN1CSC(=S)N(C)C1 the Potency was “inactive”.
With C=CC(=O)OCCO the Potency was “inactive”.
With CC(C)Br the Potency was “inactive”.
In the case of CC(C)[N+](=O)[O-], the Potency is reported as “inactive”.
With Cc1cc(-c2cc(C)c(N)c(C)c2)cc(C)c1N the Potency was “inactive”.
For CCN(N=O)C(N)=O, the Potency was “inactive”.
With N#CC(Cl)(Cl)Cl the Potency was “inactive”.
In the case of CCCCC(CC)COC(=O)c1ccc(C(=O)OCC(CC)CCCC)c(C(=O)OCC(CC)CCCC)c1 (configuration not stated), the Potency is reported as “inactive”.
In the case of O=C(O)C(Br)CBr (configuration not stated), the Potency is reported as “inactive”.
For O=[N+]([O-])c1ccccc1CCl, the Potency was “inactive”.
With N#CC(Br)Br the Potency was “inactive”.
In the case of Nc1ccc([N+](=O)[O-])cc1N, the Potency is reported as “inactive”.
For OCCCCO, the Potency was “inactive”.
With O=[N+]([O-])c1cc(Cl)c(Cl)c(Cl)c1 the Potency was “inactive”.
For CC(C)(COCC1CO1)COCC1CO1 (configuration not stated), the Potency was “inactive”.
For CC(C)(C)OOC(=O)c1ccccc1, the Potency was “inactive”.
In the case of c1ccc(N=NNc2ccccc2)cc1, the Potency is reported as “inactive”.
In the case of C(CCOCC1CO1)COCC1CO1 (configuration not stated), the Potency is reported as “inactive”.
For CN(C)c1ccc(N)cc1, the activity change, negative = cytotoxicity was -109% (active).

Tested on: not listed separately
Test: Cell Viability - NIH 3T3 (AID 541);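 also: cells exposed to compound for 40 hours; nearly all actives have a fitted effect of over 25% in size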; also: potency is read from the fitted curve at half-maximal effect
Conditions: NIH 3T3 cell viability, qHTS; activity change, negative = cytotoxicity: at 92.2 µM (top of the series)
In short: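 qHTS format; 40 hr compound exposure, 37 °C; CellTiter-Glo luminescence (cellular ATP) read-out after 20 min at RT. Decrease in ATP = cytotoxicity; AC50 from standard Hill fit.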
For Brc1ccc(Oc2ccc(Br)cc2Br)c(Br)c1, the Potency was “inactive”.
In the case of O=[N+]([O-])c1c(Cl)c(Cl)c(Cl)c(Cl)c1Cl, the Potency is reported as 31.6 µM (active).
In the case of CN1CSC(=S)N(C)C1, the Potency is reported as 1.26 µM (active).
For ClCC(Cl)Cl, the Potency was “inactive”.
With C=CC(=O)OCCO the Potency was 31.6 µM (active).
In the case of CC(C)Br, the Potency is reported as “inactive”.
For CCCC[N+](=O)[O-], the Potency was “inactive”.
With Cc1cc(-c2cc(C)c(N)c(C)c2)cc(C)c1N the Potency was “inactive”.
For CCN(N=O)C(N)=O, the Potency was “inactive”.
In the case of N#CC(Cl)(Cl)Cl, the Potency is reported as “inactive”.
In the case of CCCCC(CC)COC(=O)c1ccc(C(=O)OCC(CC)CCCC)c(C(=O)OCC(CC)CCCC)c1 (configuration not stated), the Potency is reported as “inactive”.
With Nc1c(Br)cc([N+](=O)[O-])cc1[N+](=O)[O-] the Potency was “inactive”.
For O=[N+]([O-])c1ccccc1CCl, the Potency was 12.6 µM (active).
For O=C(O)C(Cl)Br (configuration not stated), the Potency was “inactive”.
In the case of O=C(O)c1cccc(Cl)c1, the Potency is reported as “inactive”.
In the case of OCCCCO, the Potency is reported as “inactive”.
With O=[N+]([O-])c1cc(Cl)c(Cl)c(Cl)c1 the activity change, negative = cytotoxicity was -119% (active).
With Cc1ccc2c(c1N)C(=O)c1ccccc1C2=O the Potency was 25.1 µM (active).
With COc1ccccc1N the Potency was “inactive”.
For CC(C)(C)OOC(=O)c1ccccc1, the activity change, negative = cytotoxicity was -137% (active).
For COC(C)(C)C, the Potency was “inactive”.
For C(CCOCC1CO1)COCC1CO1 (configuration not stated), the Potency was “inactive”.
With CN(C)c1ccc(N)cc1 the activity change, negative = cytotoxicity was -87% (active).
For O=[N+]([O-])/C=C/c1ccccc1, the Potency was 15.8 µM (active).

Tested on: not listed separately
Test: Cell Viability - HUV-EC-C (AID 542);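 also: cells exposed to compound for 40 hours; nearly all actives have a fitted effect of over 35% in size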; also: potency is read from the fitted curve at half-maximal effect
Conditions: HUV-EC-C endothelial cell viability, qHTS; series mostly up to 92.2 µM
In short: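 Luminescent ATP read-out (CellTiter-Glo, 20 min room temperature) after 40 hr compound treatment of HUV-EC-C cells at 37 °C. Concentration-response data fitted with the standard Hill equation to give AC50; tamoxifen and doxorubicin served as positive controls.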
For O=C(O)C(Br)Br, the Potency was “inactive”.
In the case of Cc1ccc(OP(=O)(Oc2ccc(C)cc2)Oc2ccc(C)cc2)cc1, the Potency is reported as “inactive”.
With Oc1c(Cl)c(Cl)cc(Cl)c1Cl the Potency was “inactive”.
With CN(C)c1ccc(N(C)C)cc1 the Potency was “inactive”.
In the case of Brc1ccc(Oc2ccc(Br)cc2Br)c(Br)c1, the Potency is reported as “inactive”.
In the case of O=[N+]([O-])c1c(Cl)c(Cl)c(Cl)c(Cl)c1Cl, the Potency is reported as “inactive”.
For CN1CSC(=S)N(C)C1, the Potency was “inactive”.
For ClCC(Cl)Cl, the Potency was “inactive”.
With C=CC(=O)OCCO the Potency was “inactive”.
With CC(C)Br the Potency was “inactive”.
In the case of O=[N+]([O-])c1ccc(O)c([N+](=O)[O-])c1, the Potency is reported as “inactive”.
In the case of CC(C)[N+](=O)[O-], the Potency is reported as “inactive”.
For CCCC[N+](=O)[O-], the Potency was “inactive”.
In the case of Cc1cc(-c2cc(C)c(N)c(C)c2)cc(C)c1N, the Potency is reported as “inactive”.
With CCN(N=O)C(N)=O the Potency was “inactive”.
For N#CC(Cl)(Cl)Cl, the Potency was “inactive”.
For CCCCC(CC)COC(=O)c1ccc(C(=O)OCC(CC)CCCC)c(C(=O)OCC(CC)CCCC)c1 (configuration not stated), the Potency was “inactive”.
For O=C(O)C(Br)CBr (configuration not stated), the Potency was “inactive”.
In the case of Nc1c(Br)cc([N+](=O)[O-])cc1[N+](=O)[O-], the Potency is reported as “inactive”.
With O=[N+]([O-])c1ccccc1CCl the Potency was “inactive”.
In the case of Cc1cc(C)cc(OP(=O)(Oc2cc(C)cc(C)c2)Oc2cc(C)cc(C)c2)c1, the Potency is reported as “inactive”.
For N#CC(Br)Br, the Potency was “inactive”.
With O=C(O)C(Cl)Br (configuration not stated) the Potency was “inactive”.
For COP(=S)(OC)SCn1nnc2ccccc2c1=O, the Potency was “inactive”.
For Nc1ccc([N+](=O)[O-])cc1N, the Potency was “inactive”.
For O=C(O)c1cccc(Cl)c1, the Potency was “inactive”.
With Cc1cc(N=Nc2ccccc2C)ccc1N the Potency was “inactive”.
With OCCCCO the Potency was “inactive”.
With O=[N+]([O-])c1cc(Cl)c(Cl)c(Cl)c1 the Potency was “inactive”.
With CC(C)(COCC1CO1)COCC1CO1 (configuration not stated) the Potency was “inactive”.
For COc1ccccc1N, the Potency was “inactive”.
For CC(C)(C)OOC(=O)c1ccccc1, the Potency was “inactive”.
In the case of c1ccc(N=NNc2ccccc2)cc1, the Potency is reported as “inactive”.
With COC(C)(C)C the Potency was “inactive”.
With C(CCOCC1CO1)COCC1CO1 (configuration not stated) the Potency was “inactive”.
For CN(C)c1ccc(N)cc1, the Potency was 31.6 µM (active).
